# PINK1 modulator: A Quantitative High throughput Screen to Identify Chemical Modulators of PINK1 Expression. Potency, µM (doses to about 76.6 µM), without a hit: at the highest dose activation (PINK1 increase), hits mostly activators. AID 624263, 2012. PINK1 immunofluorescence, high-content cytometry, 24 h. 0.2% of 410,000 active; active = well fitted activation curve with a large enough effect; inconclusive = small, poorly fitted or top-dose-only effect; cell line not stated here; also: % of control where 0% means no effect; nearly all actives have a fitted effect of over 65% in size
#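 Fluorescence from anti-PINK1 antibody, together with nuclear and cell stains, was scanned on a laser-scanning cytometer. Before staining, stable-line cells were incubated 24 hours with compounds at 5 concentrations; primary antibody 12 h at 10 degrees C.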
# Epigenetic reg: Quantitative High-Throughput Screen for Regulators of Epigenetic Control; murine LDR cells, GFP reporter derepression, 30 h; Potency, µM (series often up to 53.9 µM), inactives show at the top dose GFP activation, actives largely listed as activators; 0.2% of 280,000 active; AID 1865, 2009; also: % of control where 0% means no effect; nearly all actives have a fitted effect of over 60% in size
#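 Murine LDR cells bearing a silenced CMV-driven GFP reporter were exposed to compound for 30 h at 37 C. After PBS washes, GFP-positive cells (20-120 um objects) counted by laser-scanning microplate cytometry.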
# Sfp inh: qHTS Assay for Inhibitors of Bacillus subtilis Sfp phosphopantetheinyl transferase (PPTase) | 4'-phosphopantetheinyl transferase ffp (Bacillus subtilis), Q9F4F7 | 3.5% of 310,000 active | Potency, µM, for the others: largest response in the series, negative = inhibition, actives largely listed as inhibitors | Biochemical Sfp PPTase activity, qHTS;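 also: the enzyme is Sfp with the accession as filed and its product quenches rhodamine fluorescence; 0% = enzyme reaction without inhibitor and -100% = no enzyme wells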
#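 With Hepes-Na pH 7.6 buffer containing 10 mM MgCl2, Sfp (15 nM) modified BHQ-2-YbbR (12.5 uM) using rhodamine-CoA (5 uM). Two reads 30 minutes apart at 525/598 nm yielded each well's rate.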
# RORg inh: qHTS for inhibitors of ROR gamma transcriptional activity | Drosophila S2 Gal4-RORgamma UAS-luciferase reporter, 20 h | Potency, µM (titrated, usually from 53.6 µM), inactives show top-dose activity change, negative = inhibition, most hits filed as inhibitors | 5.4% of 310,000 active | AID 2551, 2010; also: % is scaled to controls: 0 for no effect and ±100 for the full control effect; nearly all actives have a fitted effect of over 60% in size
# Target sequence (P51450 whole entry, looked up, the tested form may be a part): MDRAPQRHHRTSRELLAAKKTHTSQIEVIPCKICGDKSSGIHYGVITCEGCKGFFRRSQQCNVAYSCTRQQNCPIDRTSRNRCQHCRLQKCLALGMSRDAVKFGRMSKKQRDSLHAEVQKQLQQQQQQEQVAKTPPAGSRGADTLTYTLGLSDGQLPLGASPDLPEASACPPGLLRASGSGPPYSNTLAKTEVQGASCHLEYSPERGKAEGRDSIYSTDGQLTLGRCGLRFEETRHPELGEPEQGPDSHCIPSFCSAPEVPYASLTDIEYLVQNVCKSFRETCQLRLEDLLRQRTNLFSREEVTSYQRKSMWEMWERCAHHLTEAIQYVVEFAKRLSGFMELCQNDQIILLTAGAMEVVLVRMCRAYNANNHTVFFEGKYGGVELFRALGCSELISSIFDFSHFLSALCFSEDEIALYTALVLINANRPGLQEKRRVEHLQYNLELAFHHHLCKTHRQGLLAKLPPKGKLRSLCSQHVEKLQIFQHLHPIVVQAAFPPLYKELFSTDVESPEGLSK
#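 In this cell-based reporter format, copper sulfate (700 uM final) drives Gal4–ROR gamma fusion expression from a metallothionein promoter in Drosophila Schneider cells; compounds preincubated 1 hr, reporter read after 20 hr at ambient temperature.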
# ClpP mod: qHTS Assay for Activators of ClpP; ATP-dependent Clp protease proteolytic subunit (Bacillus subtilis (strain 168)), P80244; purified B. subtilis ClpP, FRET peptide cleavage, 20 min; Potency, µM (top dose mostly 57.5 µM), inactives show at the top dose activity change, negative = active; 1.9% of 340,000 active; AID 651965, 2013; active = well fitted falling curve with a large enough effect; inconclusive = small, poorly fitted or top-dose-only effect; inactive = no such curve, though single readings can be large or run the other way; also: the source files actives as falling curves though it sought activators and does not explain the sign; nearly all actives have a fitted effect of over 65% in size
# Target sequence (P80244 whole entry, looked up): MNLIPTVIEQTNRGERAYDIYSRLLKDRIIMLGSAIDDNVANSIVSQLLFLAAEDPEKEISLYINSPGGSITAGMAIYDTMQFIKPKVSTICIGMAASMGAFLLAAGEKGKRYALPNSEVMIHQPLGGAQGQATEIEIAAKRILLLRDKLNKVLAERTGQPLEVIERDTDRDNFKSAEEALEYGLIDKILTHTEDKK
#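 FRET quenching reversal measured ClpP activation: 10 microg/mL B. subtilis ClpP at pH 8 with the FRET-FV decapeptide, read at 430 nm after 320 nm excitation. The 20-min minus 0-min signal was scaled between DMSO/no-enzyme wells and ADEP (5.8 microM final).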
# VP16 counter: VP16 counterscreen qHTS for inhibitors of ROR gamma transcriptional activity; 3.5% of 310,000 active; Drosophila S2 Gal4-VP16 UAS-luciferase, luminescence, 20 h; Potency, µM (top dose mostly 53.6 µM), inactives show at the highest dose activity, negative = inhibition, most hits filed as inhibitors;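 also: Gal4-VP16 expression switched on by copper sulfate through the metallothionein promoter; % is scaled to controls: 0 for no effect and ±100 for the full control effect; nearly all actives have a fitted effect of over 50% in size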
# Numbers without * were called inactive; ? = inconclusive; . = not tested or not shown; ! = not confirmed by another sample; [ ] = another dose, or the depositor's remark. Rows were chosen to be rich in hits. Some 8.1% of all compounds tested hit in one or more screens of this group. Unless noted, calls follow the shape of the dose curve; as a rule, active = well fitted curve in the direction sought with a large enough effect; inconclusive = small, poorly fitted or top-dose-only effect, or another doubt; inactive = no such curve, though single readings can be large; an effect the other way counts as inactive or inconclusive. Potency is read from the fitted curve at half-maximal effect.
SMILES,PINK1 modulator,Epigenetic reg,Sfp inh,RORg inh,ClpP mod,VP16 counter
Cc1cc(C)n(CCC(=O)N/N=C/c2ccccc2O)n1,0%,0%,20%,1.3µM*,?,1.3µM*
CN1c2ccccc2C(C)(C)C12C=Nc1c(ccc3ccccc13)O2 (stereo unspecified),1%,?,-94%,?,-6%,20µM*
Cc1cccc(NC(=O)c2onc3c2CCCC3)n1,2%,-8%,-9%,2µM*,-1%,5.6µM*
CCN(CC)c1ccc2nc3c4ccccc4c(=O)cc-3oc2c1,0%,.,2%,-21%,1%,22%
O=C(O)c1cccnc1SC1CC(=O)N(c2ccccc2)C1=O (stereo unspecified),-2%,-2%,15%,-2%,-1%,1%
CC(=O)/C(=N\Nc1ccccc1Cl)Sc1cccc2cccnc12,4%,0%,-26%,2.8µM*,1%,4.5µM*
CCCCNC(=S)N/N=C/c1ccccc1F,0%,0%,3%,2.5µM*,?,3.2µM*
O=C(N/N=C/c1ccc2c(c1)OCO2)c1cc(-c2ccc(F)cc2)nc2ccccc12,17%,-2%,45µM*,?,36%,?
CCCCCCCN1C(N(C)C)=NC[C@@H]1Cc1ccccc1,2%,.,.,.,1%,.
Cc1nnsc1C(=O)NC1CCCc2c1cnn2-c1cc(F)cc(F)c1 (stereo unspecified),-2%,.,7%,16%,-5%,0%
CCCCS(=O)(=O)Nc1ccc2ncn(C)c(=O)c2c1,-2%[38.3 µM],0%,8%,-23%,32µM*,11%
C(=Nc1cnc2ccccc2c1)c1ccncc1,1%,.,.,.,4%,.
Cc1ccc(/C=N/NC(=O)c2cc(-c3ccccc3)nc3ccccc23)o1,2%,.,50µM*,4µM*,-7%,7.1µM*
CN(C)CCCN(C(=O)c1ccc(S(=O)(=O)N(C)Cc2ccccc2)cc1)c1nc2cc3c(cc2s1)OCO3,-1%,.,?,8.9µM*,-1%,?
O=C(CSc1c2c(nc3cc(Cl)ccc13)CCCC2)NCCCN1CCOCC1,2%,-2%,19%,-11%,0%,6%
Cc1ccccc1CNCc1c(C(=O)O)c(C)n(Cc2ccc(F)cc2Cl)c1C,0%,-6%,.,.,4%,.
O=C(Nc1nccs1)c1ccc(Br)c(S(=O)(=O)N2CCOCC2)c1,-1%,-1%,22%,13µM*,-1%,?
O=C(CCN1CCN(c2ccccn2)CC1)Nc1ccc(F)cc1,3%,-1%,6%,7%,1%,0%
CCCCCNC(=O)C1CCC(Cn2c(=O)c3sccc3n(CC)c2=O)CC1 (stereo unspecified),0%,0%,.,.,-1%,.
Cc1ccccc1N1CCN(C(=S)c2ccc(-c3ccc([N+](=O)[O-])cc3)o2)CC1,2%,1%,20µM*,-10%,1%,-1%
Cn1c(SCC(=O)c2ccc3c(c2)Cc2ccccc2-3)nnc1-c1ccccc1,2%,-1%,79µM*,-17%,-10%,-4%
CCOc1ccc2nc(N3C(=O)CNC3=S)sc2c1,1%,17%,-13%,1µM*,.,2.8µM*
O=C(Cc1ccc(OCCCc2ccccc2)cc1)NO,2%,.,.,.,0%,.
O=C(CCC1N=C2c3ccccc3N=C(SCC(=O)Nc3ccccc3F)N2C1=O)NCc1ccccc1 (stereo unspecified),0%,-1%,.,.,?,.
COc1cc(=O)n2c(c1C(=O)N(C)Cc1nccs1)CCN(Cc1c(F)ccc(F)c1F)CC2,0%,.,.,.,.,.
SMILES,PINK1 modulator,Epigenetic reg,Sfp inh,RORg inh,ClpP mod,VP16 counter
CC(=O)OC1CC(C)OC(C)O1 (stereo unspecified),.,.,.,4%,.,-3%
Cc1cccc(C)c1NC(=O)/C(=C/c1ccco1)c1ccccc1,4%,-1%,22µM*,?,-2%,13µM*
CC(C)c1ccc(NC(=O)CN2C(=O)C3(SCC(=O)N3c3ccc(F)cc3)c3ccccc32)cc1 (stereo unspecified),-5%,0%,.,.,1%,.
Cc1ccccc1NC(=O)c1ccc(S(=O)(=O)N(C)C)cc1,1%,-1%,13%,-7%,0%,10%
CCOc1ccccc1CNC(=O)c1cc2oc3ccccc3c2n1CC,-1%,0%,-7%,17%,32µM*!,-1%
CCN(C(=O)CSc1nnc(Nc2ccccc2C)s1)C1CCS(=O)(=O)C1 (stereo unspecified),-1%,-1%,3%,-31%,28µM*,4%
S=C(NCCc1ccccc1)Nc1nccs1,4%,.,.,.,-1%,.
OCCNC(=S)Nc1ccc(Oc2ccccc2)cc1,2%,2%,10%,-26%,1%,21%
COc1cc2c(C#N)c(N3CCCC3)nc(N)c2c(N)n1,0%,-2%,4µM*,-6%,4%,-17%
CN(CCOc1ccccc1)C(=O)C1CCN(C(=O)c2ccc(F)cc2)CC1,2%,.,27%,-33%,22µM*,-10%
CC(=O)O[C@@H](C)C#C[Si](C)(C)c1ccccc1,.,-1%,19%,?,.,0%
CCOC(=O)c1ccccc1NC(=O)Cn1c(=O)n(Cc2nc(-c3ccccc3)no2)c(=O)c2ccccc21,1%,8%,.,.,-2%,.
O=C(NCC1CCCN(Cc2nccs2)C1)c1cccc2ccccc12 (stereo unspecified),0%,.,13%,-1%,35µM*,7%
CC(=O)c1ccc(N2CCN(Cc3nc(Cc4ccccc4)no3)CC2)cc1,2%,2%,-11%,3.5µM*,-13%,?
Cc1cc(NC(=O)c2oc3c(c2C)-c2[nH]ncc2CC3)ccc1Br,3%,0%,.,.,?,.
CCCCOc1ccc(CNC(=S)N/N=C/c2ccc(OC)c(OC)c2)cc1,3%,4%,14%,4.5µM*,?,2.5µM*
Cc1[nH]nc2c1C(c1cccc(O)c1)C1=C(CC(C)(C)CC1=O)N2 (stereo unspecified),1%,1%,10%,23%,28µM*,17%
Oc1ccccc1/C=N/Nc1ccnc(SCc2ccccc2)n1,11%,0%,-6%,0.35µM*,0%,0.32µM*
